Bioassay records: PubChem, National Center for Advancing Translational Sciences (NCATS)
NS1 function inh: qHTS Assay for Inhibitors of Influenza NS1 Protein Function | Potency, µM (titrated, usually from 46.1 µM) | hit rate 0.4% among 270,000 | AID 2326, 2010; calls by dose curve; further: actives are rising curves; nearly all actives have a fitted effect of over 50% in size
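Compounds were scored for reversing the slow growth caused by influenza A NS1 in S. cerevisiae, measured by optical density at 600 nm. Assay medium contained 2% galactose at pH 6.0; NS1-free yeast of the same strain were the positive control.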
Pf growth 48h: Primary qHTS for delayed death inhibitors of the malarial parasite plastid, 48 hour incubation; Potency, µM (top dose mostly 28.7 µM), most hits filed as inhibitors; P. falciparum luciferase growth in erythrocytes, 48 h; hit rate 5.9% among 310,000; AID 504832, 2011
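In quantitative HTS format, infected erythrocytes bearing luciferase-reporter parasites were treated for a single generation at 37 C. Luminescence after adding detection reagent served as the growth measure.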
Cycloheximide cs: Cycloheximide Counterscreen for Small Molecule Inhibitors of Shiga Toxin; cell reporter, cycloheximide protein synthesis inhibition counterscreen; max response, %; hit rate 12% among 300,000; AID 2314, 2010; in the data active means max response mostly above about 13%, no sharp cut-off; inactive means mostly below about 14%; further: read at 38.3 µM for the half of the compounds with a filed dose
Giardia FBPA inh: qHTS Assay for Inhibitors of Fructose-1,6-bisphosphate Aldolase from Giardia Lamblia; Potency, µM (highest dose often 59.6 µM), actives largely listed as inhibitors; hit rate 0.71% among 290,000; A8B2U2; purified Giardia FBPA; further: nearly all actives have a fitted effect of over 55% in size
Target sequence (A8B2U2 whole entry, looked up): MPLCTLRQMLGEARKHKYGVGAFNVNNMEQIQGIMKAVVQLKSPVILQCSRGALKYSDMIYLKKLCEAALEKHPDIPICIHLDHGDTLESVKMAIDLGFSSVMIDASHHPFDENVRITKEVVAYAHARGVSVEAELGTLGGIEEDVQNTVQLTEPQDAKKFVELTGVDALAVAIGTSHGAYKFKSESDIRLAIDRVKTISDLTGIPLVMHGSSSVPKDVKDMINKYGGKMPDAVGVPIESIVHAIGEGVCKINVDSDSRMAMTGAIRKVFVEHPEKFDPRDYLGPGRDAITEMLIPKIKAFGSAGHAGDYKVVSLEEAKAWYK
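40 nM FBPA preincubated 10 min at RT with compound (up to 57.5 uM final), then substrate plus GAPDH/TPI/NAD/arsenate coupling and diaphorase/resazurin added. Fluorescence read after 20 min at RT, 525/598 nm.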
Shiga toxin inh: A qHTS for Small Molecule Inhibitors of Shiga Toxin; Vero cells, Shiga toxin protein synthesis inhibition reporter; inhibition, % at 38.7 µM; hit rate 9.2% among 290,000; AID 2315, 2010; in the data active means inhibition mostly above about 28%, no sharp cut-off; inactive means mostly below about 43%
Pf growth 96h: Primary qHTS for delayed death inhibitors of the malarial parasite plastid, 96 hour incubation | P. falciparum luciferase reporter growth, 96 h | Potency, µM (series often up to 28.7 µM), most hits filed as inhibitors | hit rate 6.9% among 320,000
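Readout is luminescence from an integrated firefly luciferase in P. falciparum. Red cells, 2% hematocrit and 0.05% parasitemia final, were cultured with compound through two parasite generations (96 hours) at 37 C, 5% CO2.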
A number is an active result; i = inactive; ? = inconclusive; nt = no result shown; + = active, no number; [ ] = remark or other dose. In the library only some 21% were active in any assay of this set; here they are far more common. Unless noted, the call rests on the fitted dose curve; in most records, active means well fitted curve in the direction sought with a large enough effect; inconclusive means small, poorly fitted or top-dose-only effect, or another doubt; inactive means no such curve, though single readings can be large; an effect the other way counts as inactive or inconclusive.

SMILES	NS1 function inh	Pf growth 48h	Cycloheximide cs	Giardia FBPA inh	Shiga toxin inh	Pf growth 96h
CCCCCCCC#Cc1ccccc1C(NC(=O)OC)C(C(=O)OC)C(=O)OC (stereo not drawn)	nt	nt	nt	i[12.9 µM]	nt	nt
O=C(CSc1nnnn1-c1cccnc1)Nc1ccccc1F	i	i	i	i	i	i
O=C1CCCc2nc(N3CCc4ccccc43)ncc21	i	i	37.5	i	93.9	nt
CCOC(=O)c1c(C)[nH]c(C)c1S(=O)(=O)N(C)CC(=O)Nc1cccc(C)c1	i	i	i	i	i	?
O=C(COC(=O)c1ccc(Cl)nc1)Nc1cccnc1Cl	nt	i	nt	nt	nt	i
O=C(/C=C\c1ccc(-c2ccccc2)o1)c1ccccc1	i	i	42	i	110	i
CC1=Nn2c(nc3sc4c(c3c2=O)CCCC4)SC1	i	i	24	i	i	i
CCCCN(c1ccccc1)c1ncnc2c1cnn2C	i	nt	nt	nt	nt	nt
CCN(CC)S(=O)(=O)c1ccc(N2CCOCC2)c(NC(=O)COc2ccccc2C)c1	nt	1.85µM	nt	nt	nt	2.94µM
COc1ccc(CCNC(=O)CCCn2c(SCC(N)=O)nc3cc4c(cc3c2=O)OCO4)cc1OC	nt	i	i	i	i	?
Cc1cc[n+]2cc(-c3cccc([N+](=O)[O-])c3)c(-c3cccc([N+](=O)[O-])c3)cc2c1	i	0.828µM	i	i	i	0.147µM
C=CCOC(=O)C1=C(C)NC(SCC(=O)N(CC)CC)=C(C#N)C1c1ccco1 (stereo not drawn)	i	13µM	i	i	i	nt
O=C(O)COc1ccc(/C=C/c2ccc3cccc([N+](=O)[O-])c3n2)cc1	i	i	i	i	i	i
Cc1ccc(C(=O)O/N=C(\c2ccccc2)c2ccncc2)cc1	nt	i	i	i	i	?
O=C(CN1C(=O)NC2(CCCC2)C1=O)Oc1ccc2ccc(=O)oc2c1	nt	i	nt	nt	nt	i
COc1cccc(/C=N/n2c(-c3ccco3)nc3ccccc3c2=O)c1	i	i	54.5	i	144.8	nt
COc1ccc2nc(N3C(=O)CC(C(C)c4ccccc4)C3=O)sc2c1 (stereo not drawn)	i	i	i	i	i	3.7µM
O=C(Cc1n[nH]c(=O)c2ccccc12)OCC(=O)c1ccc(F)c(F)c1	nt	i	nt	nt	nt	i
Nn1c(CSc2nc3ccccc3o2)nnc1CSc1nc2ccccc2o1	i	i	i	?	i	?
Cc1[nH]c2ccc(OC(F)(F)F)cc2c1CCNCc1ccc(Cl)cc1	i	?	i	?	i	?
Cc1ccc(F)cc1NCC(=O)Nc1ccc(Br)cc1	i	i	31	i	58	i
Cc1ccc2nc(NC(=O)C3CCCN(S(=O)(=O)c4cccnc4)C3)sc2c1 (stereo not drawn)	i	13.1µM	i	i	i	i
CNC(=O)COC(=O)c1ccc2c(c1)NC(=O)C1CCCN21 (stereo not drawn)	i	i	i	i	i	i
Nc1nn(-c2ccccc2)nc1C(=O)OCc1ccccc1F	nt	i	31.2	i	i	1.04µM
O=C(CSc1nc2ccsc2c(=O)n1NC(=O)c1ccccc1)Nc1nccs1	i	i	41	i	36	i
SMILES	NS1 function inh	Pf growth 48h	Cycloheximide cs	Giardia FBPA inh	Shiga toxin inh	Pf growth 96h
O=C(CSc1ccccn1)Nc1ccc(F)c([N+](=O)[O-])c1	i	i	i	i	i	?
CCc1ccc(OCCCC(=O)Nc2nnc(C3CCCO3)s2)cc1 (stereo not drawn)	i	i	i	i	i	12µM
COc1ccc(OCC(=O)N/N=C(\C)CC(=O)Nc2ccc(NC(C)=O)cc2)cc1	i	i	i	i	i	?
Cc1cc(NC(=O)Nc2cc(Cl)ccc2C)no1	i	i	12	i	i	i
COc1ccc(/C=C(\C#N)C(=O)NCc2ccccc2)cc1	i	i	34	i	87	?
CC1CCc2nc(NC(=O)c3ccc(S(=O)(=O)N4CCCc5ccccc54)cc3)sc2C1 (stereo not drawn)	i	?	i	i	i	?
O=C(Cn1nc(-c2ccccc2)c2ccccc2c1=O)Nc1ccccn1	i	i	45.9	i	i	nt
Cc1ccc(NC(=O)COC(=O)CCOc2ccccc2C)cc1	nt	i	i	i	i	?
COc1ccc(/C=N/Nc2cc(C)nc(NS(=O)(=O)c3ccc(C)cc3)n2)cc1	i	i	i	i	i	i
CCc1c(C(=O)NNC(=S)Nc2ccc(S(=O)(=O)Nc3ncccn3)cc2)csc1C	i	i	i	?	i	?
Cn1c(CSc2ccccc2)c(C#N)c2ccccc21	i	i	43	i	81	i
CCCCC/C=C\C/C=C\C/C=C\C/C=C\CCCCCC(=O)NCC(=O)O	nt	nt	nt	i	nt	nt
O=C(c1ccc(F)c(S(=O)(=O)N2CCOCC2)c1)N1CCN(c2ncccn2)CC1	nt	i	nt	nt	nt	i
NC(=O)Cn1cnc2c(nnn2-c2ccc(F)cc2)c1=O	i	i	i	i	i	i
Cc1ccccc1N1CCN(C(=O)NCc2cccc(Cl)c2)CC1	i	?	i	i	i	?
C/C(=N\Nc1ccc(S(=O)(=O)Nc2ccc(Cl)cc2)cc1[N+](=O)[O-])c1ccc(N2CCOCC2)cc1	i	?	i	i	i	4.15µM
Cc1n[nH]c(=O)c2c(NC(=O)CSc3nn(-c4ccccc4)c(=S)s3)oc(C)c12	nt	i	nt	nt	nt	i
CN(c1ccccc1)S(=O)(=O)c1ccc(NC(=O)c2ccccc2)cc1	i	i	i	i	+	i
CC1=NN(c2ccccc2)C(=O)C1N=Nc1ccc(C)cc1 (stereo not drawn)	nt	i	i	i	i	10.4µM
Nc1ccc(N2CCOCC2)c(Cl)c1	i	i	i	i	i	?
O=C(Nc1ccccc1N1CCCC1)c1cccc(-c2cc3ccccc3oc2=O)c1	?	?	18	i	i	?
COc1ccc(-n2c(Cc3cccn3C)nnc2SCC(=O)Nc2cccc(F)c2)cc1	i	8.28µM	i	i	i	?
COc1ccc(CN(C(=O)/C=C/c2ccccc2Cl)C2CCS(=O)(=O)C2)cc1 (stereo not drawn)	i	i	34	i	i	i
O=C(NCc1nnnn1-c1ccc(F)c(F)c1)c1ccc2c(c1)OCO2	nt	i	nt	nt	nt	i
O=C(O)c1[nH]c2c([N+](=O)[O-])cc([N+](=O)[O-])cc2c1C(=O)O	i	nt	nt	nt	nt	nt
SMILES	NS1 function inh	Pf growth 48h	Cycloheximide cs	Giardia FBPA inh	Shiga toxin inh	Pf growth 96h
CC(=O)c1cccc(NC(=O)c2c(C)nn(-c3ccccc3)c2Cl)c1	i	i	i	i	i	?
COc1ccc(CCNC(=O)CCn2c(=O)[nH]c3cc(OC)c(OC)cc3c2=O)cc1OC	i	?	i	i	i	i
CCOC(=O)c1c(C)[nH]c(C)c1S(=O)(=O)N1CCN(c2cccc(C)c2)C(C)C1 (stereo not drawn)	i	i	i	i	i	i
COc1cccc(OC)c1C(=O)Nc1nc2cc3c(cc2s1)OCO3	i	i	i	i	i	i
Nc1nnnn1/N=C/c1ccc(N2CCCCC2)c([N+](=O)[O-])c1	i	i	38	i	63	?
Cc1cc(C)nc(Nc2nc3ccccc3o2)n1	i	?	27.4	i	45.3	i
